According to PubChem BioAssay (NCATS):
Inconclusive results are not listed. A number with no mark means an inactive call. The source made the active and inactive calls. Calls follow the shape of the dose curve; as a rule, active = well fitted cell-killing curve with a large enough effect; inconclusive = small, poorly fitted or top-dose-only effect; inactive = no such curve, though single readings can be large or run the other way. Starred links: 1 amine or outer side, 2 acyl side, 3 side chain; linkers in the order of their positions; H or OH if unused. Positions of bridges follow the written chain, without caps; N, C: chain ends. Non-standard residues stand in square brackets, D forms with d. Residues, ends and D or L forms follow the SMILES beside them. Chains are numbered I, II in the order given. *: point of attachment. Actinocin(9to1) = Cc1c2oc3c(C)ccc(C(=O)[*:1])c3nc-2c(C(=O)[*:2])c(N)c1=O; NMeV = CN[CH](C(=O)O)C(C)C; Nva = CCC[C@H](N)C(=O)O; Cbz = O=C(OCc1ccccc1)*; Sar = CNCC(=O)O

Assay: qHTS of pediatric cancer cell lines to identify multiple opportunities for drug repurposing: Primary screen for Saos-2 cells (AID 1347097); also: nearly all actives have a fitted effect of over 40% in size
Conditions: Saos-2 viability, CellTiter-Glo ATP luminescence, 48 h; series mostly up to 46 µM; activity change, negative = cytotoxic: at the top concentration
From the text: Drug repurposing or repositioning has been offered as a strategy for drug development in oncology programs. This approach has special potential for childhood cancers and other rare or orphan diseases, where the expected return on new drug development has been a disincentive to pharmaceuticals. […] In this project we exploit the poly-pharmacology of drugs to discover new indications via phenotypic screening of a panel of 19 well-characterized cell lines derived from solid tumors seen in children and adolescents. The goal is to identify approved drugs with previously unrecognized anticancer properties that has the potential to reveal new mechanisms and biological processes involved in carcinogenesis or drug resistance. We employed a titration-based paradigm (quantitative high-throughput screening or qHTS), where all compounds were tested at multiple concentrations for their effect on cell viability. Concentration-response curves (CRCs) were derived directly from the primary screen, and both potency and efficacy values were used to identify compounds with robust bioactivity profiles. We screened the NIH Chemical Genomics Center (NCGC) Pharmaceutical Collection (NPC) and Mechanism Interrogation Plate (MIPE) small molecule collections of approved and investigational compounds against these cell lines; and measured metabolically active cells after 48 hours of compound treatment as a proxy for cell viability. […] Assay Submitter: Nathalia J. Martinez, National Center for Advancing Translational Sciences, National Institutes of Health, Rockville, MD, USA; email: natalia.martinez@nih.gov Shen, M et al. Quantitative high-throughput phenotypic screening of pediatric cancer cell lines identifies multiple opportunities for drug repurposing. Oncotarget 2017 Dec 19;9(4):4758-4772. PMID 29435139.
The cells were obtained from University of North Carolina (UNC), Pediatric Preclinical Testing Program (PPT), and Coriell Institute (CI). qHTS cell viability assay: Cells were assayed in growth media at a density of 500-1,000 cells/well. Five microliters of cells were dispensed into 1,536-well, white, solid-bottom, TC-treated plates (Greiner Bio One) using a multidrop dispenser and incubated at 37 degrees C, 5% CO2, under a humidified atmosphere for 5 hours. Twenty-three nanoliters of compounds and controls (neutral control DMSO or positive control bortezomib at final concentration of 2.3 µM) were subsequently transferred by Kalypsys pintool. For primary screens, the MIPE collection was tested at 11-point dilutions (final concentrations range from 0.78 nM to 46 µM) and the NPC collection at 8-point dilutions (final concentrations range from 0.59 nM to 46 µM). Compounds tested in follow-up screens were assayed at 11-point dilutions. Cells were incubated for 48 hours, followed by addition of 3 µL of CellTiter-Glo (Promega). After a 15 min incubation at room temperature, samples were analyzed for luminescence intensity using a ViewLux High-throughput CCD imager equipped with clear filters.
% is scaled to controls: 0 for no effect and ±100 for the full control effect; potency is read from the fitted curve at half-maximal effect.

Compound	Potency	activity change, negative = cytotoxic
COc1ccc(C(C)=O)c(O)c1	1660 nM (active)	–
CC(C)C[C@H](NC(=O)CNC(=O)c1cc(Cl)ccc1Cl)B1OC(=O)CC(CC(=O)O)(C(=O)O)O1 (stereo not given in full)	372 nM (active)	–
Cc1ncc(-c2ccnc(Nc3ccc(S(C)(=O)=O)cc3)n2)n1C(C)C	3720 nM (active)	–
C=CC(=O)Nc1ccc2ncnc(Nc3ccc(OCc4cccc(F)c4)c(Cl)c3)c2c1	29.6 nM (active)	–
C[C@@]12C(=O)OC(=O)[C@@]1(C)C1CCC2O1	2960 nM (active)	–
O=c1[nH]c(=O)n([C@H]2C[C@@H](O)[C@@H](CO)O2)cc1C=CBr	–	13.6%
Cn1cc(-c2cnn3c(N)c(Br)c([C@H]4CCCNC4)nc23)cn1	1480 nM (active)	–
COc1cc(OC)c(NC(=O)Nc2cc(C)on2)cc1Cl	–	-18.1%
Cc1ccc2nc(NCCN)c3ncc(C)n3c2c1	14800 nM (active)	–
CC[C@@]1([C@@H]2O[C@@H]([C@H]3O[C@@](O)(CO)[C@H](C)C[C@H]3C)C[C@H]2C)CC[C@H]([C@]2(C)CC[C@]3(C[C@H](O)[C@@H](C)[C@@H]([C@@H](C)[C@@H](OC)[C@H](C)C(=O)O)O3)O2)O1	6450 nM (active)	–
CO[C@@H]1[C@@H](O)[C@H](O)[C@@H](n2c3c(Cl)cccc3c3c4c(c5c6cccc(Cl)c6[nH]c5c32)C(=O)NC4=O)O[C@@H]1CO	296 nM (active)	–
C=CC(=O)N1CCc2ccc(-n3c(=O)ccc4cnc5ccc(-c6cnn(C)c6)cc5c43)cc21	2960 nM (active)	–
Cc1cncc2cccc(S(=O)(=O)N3CCCN(C(=O)CN)C[C@@H]3C)c12	2350 nM (active)	–
CN[C@H]1[C@@H](O)[C@@H]2O[C@@H]3O[C@H](C)CC(=O)[C@]3(O)O[C@@H]2[C@@H](NC)[C@H]1O	1870 nM (active)	–
CCc1nc(-c2cccc(C)c2)c(-c2ccnc(NC(=O)c3ccccc3)c2)s1	16600 nM (active)	–
CC(C)(O)CC[C@@H](O)[C@](C)(O)[C@H]1CC[C@@]2(O)C3=CC(=O)[C@@H]4C[C@@H](O)[C@@H](O)C[C@]4(C)[C@@H]3CC[C@]12C	–	-23.8%
NC(=O)Nc1cc(-c2ccc(CN3CCOCC3)cc2)sc1C(N)=O	2350 nM (active)	–
CC[C@]12C=CCN3CC[C@@]4(c5cc([C@@]6(C(=O)OC)C[C@H]7C[C@@H](C(C)(F)F)CN(Cc8c6[nH]c6ccccc86)C7)c(OC)cc5N(C)[C@H]4[C@@](O)(C(=O)OC)[C@H]1OC(C)=O)[C@@H]32	8.3 nM (active)	–
CCCCCCCCCCCCCCCC(=O)OC[C@@H](NC(=O)C(Cl)Cl)[C@H](O)c1ccc([N+](=O)[O-])cc1	–	16.3%
Cc1c2oc3c(C)ccc(C(=O)NC4C(=O)NC(C(C)C)C(=O)N5CCCC5C(=O)N(C)CC(=O)N(C)C(C(C)C)C(=O)OC4C)c3nc-2c(C(=O)NC2C(=O)NC(C(C)C)C(=O)N3CCCC3C(=O)N(C)CC(=O)N(C)C(C(C)C)C(=O)OC2C)c(N)c1=O (stereo not given) (I: TVP[Sar][NMeV] / II: TVP[Sar][NMeV]; ester I:1-I:C, II:1-II:C; linker I:N-II:N via Actinocin(9to1); configuration not given here)	1 nM (active)	–

Compound	Potency	activity change, negative = cytotoxic
C#Cc1cccc(Nc2ncnc3cc(OCCOC)c(OCCO)cc23)c1	5900 nM (active)	–
CC(=O)SCC(Cc1ccccc1)C(=O)NCC(=O)OCc1ccccc1 (stereo not given)	4690 nM (active)	–
OCC(O)C(O)C(O)CO (stereo not given)	–	-1.61%
C[C@H]1[C@@H](OC(=O)CCC(=O)O)O[C@@H]2O[C@@]3(C)CC[C@@H]4[C@H](C)CC[C@@H]1[C@@]24OO3	–	8.9%
Nc1nc(N)c2nc(-c3cccc(O)c3)c(-c3cccc(O)c3)nc2n1	18700 nM (active)	–
Cn1cc(C2=C(c3c4n(c5ccccc35)CCC(CN)C4)C(=O)NC2=O)c2ccccc21 (stereo not given)	18700 nM (active)	–
COC1=C2C[C@@H](C)C[C@H](OC)[C@@H](O)[C@@H](C)C=C(C)[C@H](OC(N)=O)[C@@H](OC)C=CC=C(C)C(=O)NC(=CC1=O)C2=O	–	-27.4%
O=C(O)CCCCCC(=O)NN=C1CCCC1	–	-6.93%
CC(=O)O[C@H]1C[C@@H]2CC[C@H]3[C@H]4C[C@H]([N+]5(C)CCCCC5)[C@@H](OC(C)=O)[C@@]4(C)CC[C@@H]3[C@@]2(C)C[C@H]1N1CCCCC1	–	40.2%
O=C(C=CC#Cc1cccc(NS(=O)(=O)c2ccccc2)c1)NO	2350 nM (active)	–
c1ccc(CNc2nc(NCc3ccccc3)c3ccccc3n2)cc1	18700 nM (active)	–
O=C(C[C@@H]1CC=CCCC(=O)O[C@H](c2ccccc2)CNC1=O)NCc1ccc(Cl)cc1	–	-5.03%
CC(C)c1cnn2c(NCc3ccccc3)cc(NCCCCCCN)nc12	23500 nM (active)	–
CON=C(C(=O)N[C@@H]1C(=O)N2C(C(=O)O)=C(CSC(=O)c3ccco3)CS[C@H]12)c1csc(N)n1	–	-19.7%
CC(=O)N[C@@H]1[C@H](O[C@@H]2c3ccc(c(Cl)c3)Oc3cc4cc(c3O[C@H]3O[C@H](CO)[C@@H](O)[C@H](O)[C@H]3NC(=O)CCCCCCCC(C)C)Oc3ccc(cc3Cl)C[C@H]3NC(=O)[C@H](N)c5ccc(O)c(c5)Oc5cc(O)cc(c5)[C@H](NC3=O)C(=O)N[C@H]4C(=O)N[C@H]3C(=O)N[C@@H]2C(=O)N[C@@H](C(=O)O)c2cc(O)cc(O[C@H]4O[C@H](CO)[C@@H](O)[C@H](O)[C@H]4O)c2-c2cc3ccc2O)O[C@H](CO)[C@@H](O)[C@@H]1O	–	19.1%
COc1cc(CCc2cc(NC(=O)c3ccc(N4C[C@@H](C)N[C@@H](C)C4)cc3)n[nH]2)cc(OC)c1	5900 nM (active)	–
C=CC(=O)Nc1cccc(Nc2nc(NC3CCC(N(C)C)CC3)nc3c2ncn3C(C)C)c1 (stereo not given)	833 nM (active)	–
CC(=O)O[C@]1(C(C)=O)CC[C@H]2[C@@H]3C=C(C)C4=CC(=O)CC[C@]4(C)[C@@H]3CC[C@@]21C	11800 nM (active)	–
CCC[C@@H](C=O)NC(=O)[C@H](CC(C)C)NC(=O)[C@H](CC(C)C)NC(=O)OCc1ccccc1 (Cbz-Leu-Leu-[Nva]-aldehyde)	1180 nM (active)	–
CC(Cc1ccc(O)c(O)c1)(NN)C(=O)O (stereo not given)	–	-20.7%
